Experimental data from PubChem BioAssay (Tox21).
A number with no mark means an inactive call. Records with an inconclusive call do not appear. A call without a number means that no potency is given here. The source made the active and inactive calls. Unless noted, the call rests on the fitted dose curve; in most records, active means well fitted curve in the direction sought with a large enough effect in the repeat runs; inconclusive means weak or mixed curves; inactive means no such curve, though single readings can be large; an effect the other way counts as inactive or inconclusive.

Legend:
[1] = qHTS assay to identify small molecule antagonists of the estrogen related receptor (ERR) signaling pathway from Tox21 library - cell viability counter screen (AID 1224834); further: nearly all actives have a fitted effect of over 30% in size
Outline: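 CellTiter-Fluor fluorescence, read after 30 min at 37 C, measures viability of ERR cells. Cells plated at 2,000/well and incubated 6 h before pin-tool compound addition, then exposed 17.5 hours at 37 C.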

[2] = target: Luciferin 4-monooxygenase (Photinus pyralis) (UniProt P08659); assay: qHTS assay to identify small molecule inhibitors of firefly luciferase (AID 1224835); further: nearly all actives have a fitted effect of over 25% in size
Luciferin 4-monooxygenase (Photinus pyralis), sequence (P08659 whole entry, looked up): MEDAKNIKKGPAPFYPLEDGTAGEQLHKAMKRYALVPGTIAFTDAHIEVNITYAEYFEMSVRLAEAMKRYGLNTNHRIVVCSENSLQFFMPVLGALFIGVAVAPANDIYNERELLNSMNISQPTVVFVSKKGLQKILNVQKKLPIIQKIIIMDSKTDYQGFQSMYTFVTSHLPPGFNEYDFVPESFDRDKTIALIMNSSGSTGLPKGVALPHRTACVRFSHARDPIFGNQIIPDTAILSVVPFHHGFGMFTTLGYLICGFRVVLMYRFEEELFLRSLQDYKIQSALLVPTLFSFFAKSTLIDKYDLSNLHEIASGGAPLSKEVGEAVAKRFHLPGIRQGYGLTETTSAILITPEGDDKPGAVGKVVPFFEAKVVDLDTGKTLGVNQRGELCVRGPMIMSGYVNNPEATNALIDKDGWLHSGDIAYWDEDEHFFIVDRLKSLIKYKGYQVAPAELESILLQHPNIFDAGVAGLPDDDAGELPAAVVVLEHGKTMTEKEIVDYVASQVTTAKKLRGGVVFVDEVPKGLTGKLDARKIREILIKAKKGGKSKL
Outline: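 Inhibition of purified Photinus luciferase is measured by luminescence. Substrate levels (D-luciferin, ATP) sit at their KM values. Each compound is tested in a concentration series.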

[3] = qHTS assay to identify small molecule agonists of the constitutive androstane receptor (CAR) signaling pathway - cell viability counter screen (AID 1224836); further: nearly all actives have a fitted effect of over 45% in size
Outline: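 Double-stable HepG2 hepatoma cells (hCAR plus CYP2B6-2.2kb) are treated for 23 h at 37 C with test compounds in 15-point concentration series. PK11195 at 0.75 uM final is co-added. Cell viability is quantified by CellTiter-Fluor.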

[4] = qHTS assay to identify small molecule antagonists of the constitutive androstane receptor (CAR) signaling pathway - cell viability counter screen (AID 1224837); further: nearly all actives have a fitted effect of over 45% in size
Outline: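 Cytotoxicity counter-screen: CellTiter-Fluor fluorescence after 23 h compound exposure (15-point qHTS) in double-stable HepG2-CYP2B6-hCAR cells, with 50 nM CITCO added.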

[5] = target: Nuclear receptor subfamily 1 group I member 3 (Homo sapiens) (UniProt Q14994); assay: qHTS assay to identify small molecule antagonists of the constitutive androstane receptor (CAR) signaling pathway (AID 1224838);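 further: HepG2 cells stably expressing hCAR with CYP2B6 luciferase reporter stimulated by CITCO; nearly all actives have a fitted effect of over 40% in size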
Nuclear receptor subfamily 1 group I member 3 (Homo sapiens), sequence (Q14994 whole entry, looked up): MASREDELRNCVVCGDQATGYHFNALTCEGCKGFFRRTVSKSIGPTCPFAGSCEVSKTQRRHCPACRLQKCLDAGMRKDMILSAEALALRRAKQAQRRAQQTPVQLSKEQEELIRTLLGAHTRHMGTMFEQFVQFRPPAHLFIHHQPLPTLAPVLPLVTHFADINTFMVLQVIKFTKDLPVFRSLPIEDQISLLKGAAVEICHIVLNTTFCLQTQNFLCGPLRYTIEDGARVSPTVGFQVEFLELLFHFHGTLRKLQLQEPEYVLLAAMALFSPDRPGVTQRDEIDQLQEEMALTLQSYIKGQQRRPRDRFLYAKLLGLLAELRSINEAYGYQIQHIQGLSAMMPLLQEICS
Outline: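 Antagonism measured as luciferase signal (ONE-Glo, 30 min, room temperature) in CAR-stimulated cells: HepG2-CYP2B6-hCAR double-stable line exposed 24 hr at 37 C to compound in a 15-point series plus 50 nM CITCO.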

[6] = qHTS assay to identify small molecule antagonists of the estrogen related receptor signaling pathway with the pleiotropic PPARgamma coactivator (PGC) from Tox21 10K library - cell viability counter screen (AID 1224840; active means well fitted cell-killing curve with a large enough effect in the repeat runs, not every such curve was filed as active; further: nearly all actives have a fitted effect of over 40% in size)
Outline: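 Counter-screen for cytotoxicity: after 17.5 h compound exposure at 37 C, CellTiter-Fluor reagent added to PGC/ERR cells for 30 min and fluorescence read. Cells were seeded at 2,000 per well 6 h before dosing.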

[7] = qHTS assay to identify small molecule agonists of the hypoxia (HIF-1) signaling pathway - cell viability counter screen (AID 1224844; calls by dose curve; further: nearly all actives have a fitted effect of over 50% in size)
Outline: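 Cytotoxicity measured by CellTiter-Glo ATP luminescence in the wells also read for beta-lactamase signal. Cells were HRE-bla ME-180 (2,000/well, 0.5% dialyzed FBS), exposed to compounds for 17 h at 37C.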

[8] = qHTS assay to identify small molecule agonists of H2AX (AID 1224845; active means well fitted activation curve with a large enough effect in the signal ratio in the repeat runs, not every such curve was filed as active; the % refers to the signal ratio)
Outline: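 Phospho-H2AX Ser139 measured by HTRF (ex 320 nm; em 665 and 620 nm) after 24 hr antibody incubation. Compounds, 15 concentrations, 0.76% DMSO, were applied to CHO-K1 cells for 3hr at 37C before lysis.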

[9] = qHTS assay to identify small molecule agonists of the hypoxia (HIF-1) signaling pathway (AID 1224846; active means well fitted activation curve with a large enough effect in the signal ratio in the repeat runs, not every such curve was filed as active; the % refers to the signal ratio)
Outline: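 Compounds added to ME-180 cells carrying hypoxia-response-element beta-lactamase reporter (0.5% dialyzed FBS, 5 h preplating), 17 h at 37C; agonist activity detected by CCF4-AM B/G FRET read-out.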

[10] = qHTS assay to identify small molecule agonists of H2AX - cell viability counter screen (AID 1224847; calls by dose curve;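 further: wild-type CHO-K1 cells; top concentration of the series differs between compounds; nearly all actives have a fitted effect of over 30% in size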)
Outline: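 For this counter screen, overnight-attached CHO-K1 cells received test compounds (15 concentrations, 0.76% DMSO final); 3 hr later at 37C, CellTiter-Glo reagent was added and luminescence recorded after 30 min at room temperature.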

[11] = qHTS RealTime-Glo MT Cell Viability Assay in HepG2 cells - 24 hour (AID 1224867); further: nearly all actives have a fitted effect of over 50% in size
Outline: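 Compound treatment began 5 h after plating HepG2 cells (600/well) with NanoLuc luciferase and prosubstrate. Plates stayed at 37 C for 40 h; luminescence was captured at six time points, 0 h through 40 h.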

[12] = qHTS RealTime-Glo MT Cell Viability Assay in HEK293 cells - 32 hour (AID 1224868); further: top concentration of the series differs between compounds; nearly all actives have a fitted effect of over 50% in size
Outline: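 Quantitative high-throughput screen of the Tox21 10K library in HEK293: cells and RealTime-Glo reagents plated together, compound added at 5 h, luminescence monitored through 40 h at 37 C.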

[13] = A CellTox Green Cytotoxicity Assay to monitor cytotoxicity in HEK293 cells - 0 hour (AID 1224869); further: nearly all actives have a fitted effect of over 50% in size; further: potency means the concentration at half of the fitted maximal effect
Outline: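 Fluorescence from a DNA-binding dye excluded by viable cells was measured repeatedly in the same HEK293 wells (600 cells/well) during continuous compound exposure at 37 C. Each assay gives one read point: 0, 8, 16, 24, 32 or 40 h.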

[14] = qHTS RealTime-Glo MT Cell Viability Assay in HepG2 cells - 40 hour (AID 1224870); further: nearly all actives have a fitted effect of over 50% in size
Outline: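 Real-time viability: cells seeded at 600 per well together with NanoLuc and cell-permeant prosubstrate, compounds added after 5 h incubation. Luminescence tracked at 0, 8, 16, 24, 32 and 40 h of exposure.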

[15] = target: Nuclear receptor subfamily 1 group I member 3 (Homo sapiens) (UniProt Q14994); assay: qHTS assay to identify small molecule agonists of the constitutive androstane receptor (CAR) signaling pathway (AID 1224839); further: nearly all actives have a fitted effect of over 15% in size; further: potency means the concentration at half of the fitted maximal effect;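 on activation: HepG2 cells stably carrying human CAR and a CYP2B6 luciferase reporter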
Outline: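 Readout: firefly luciferase luminescence via ONE-Glo. System: HepG2 double-stable for hCAR and CYP2B6-2.2kb. Conditions: 15-point compound titration, PK11195 at 0.75 uM final, 24 h incubation.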

[16] = target: Thyrotropin receptor (Homo sapiens) (UniProt P16473); assay: qHTS assay to identify small molecule agonists of the thyroid stimulating hormone receptor (TSHR) signaling pathway (AID 1224843; calls by dose curve; further: nearly all actives have a fitted effect of over 45% in size)
Thyrotropin receptor (Homo sapiens), sequence (P16473 whole entry, looked up): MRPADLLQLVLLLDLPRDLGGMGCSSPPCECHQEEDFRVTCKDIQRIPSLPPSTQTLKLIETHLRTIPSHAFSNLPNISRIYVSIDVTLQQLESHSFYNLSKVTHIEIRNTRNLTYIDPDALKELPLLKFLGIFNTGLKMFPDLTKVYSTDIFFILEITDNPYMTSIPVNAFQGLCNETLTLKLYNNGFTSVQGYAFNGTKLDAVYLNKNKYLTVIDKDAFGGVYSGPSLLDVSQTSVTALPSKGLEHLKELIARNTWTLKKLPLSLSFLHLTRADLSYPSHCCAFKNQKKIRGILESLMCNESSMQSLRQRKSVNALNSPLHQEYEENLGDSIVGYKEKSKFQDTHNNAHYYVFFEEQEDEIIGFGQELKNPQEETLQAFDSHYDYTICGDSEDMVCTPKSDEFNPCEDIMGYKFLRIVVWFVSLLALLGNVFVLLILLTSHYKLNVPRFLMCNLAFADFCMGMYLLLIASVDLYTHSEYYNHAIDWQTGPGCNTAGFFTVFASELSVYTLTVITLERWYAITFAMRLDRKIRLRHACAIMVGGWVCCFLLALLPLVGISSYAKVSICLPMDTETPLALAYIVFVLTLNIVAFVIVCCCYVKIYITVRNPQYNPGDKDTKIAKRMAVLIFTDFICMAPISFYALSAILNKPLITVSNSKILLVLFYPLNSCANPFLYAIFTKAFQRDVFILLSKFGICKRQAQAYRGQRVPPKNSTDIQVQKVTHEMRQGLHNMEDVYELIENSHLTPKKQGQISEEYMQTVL
Outline: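 A cell-based cAMP HTRF format was run in TSHR-transfected HEK293 cells, 800 per well. Treatment: 30 min, room temperature. Detection: 1 h with labelled cAMP and anti-cAMP cryptate. Concentration-response over 15 points, three replicates.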

[17] = qHTS assay to identify small molecule antagonists of the estrogen related receptor signaling pathway with the pleiotropic PPARgamma coactivator (PGC) from Tox21 10K library (AID 1224841; call rule not given here)
Outline: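 Luminescence (One-Glo, 30 min at room temperature) after 18 h compound treatment at 37 C of PGC/ERR reporter cells plated at 2,000 cells/well and settled 6 h beforehand.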

[18] = qHTS assay to identify small molecule agonists of the estrogen related receptor signaling pathway with the pleiotropic PPARgamma coactivator (PGC) from Tox21 10K library (AID 1224842); further: nearly all actives have a fitted effect of over 15% in size
Outline: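 Luminescence from One-Glo (30 min, room temperature) measured after PGC/ERR cells had 18 h at 37 C with pinned compound (23 nL in DMSO). Cells had been seeded at 2,000 per well and pre-incubated 6 h.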

[19] = qHTS assay to identify small molecule agonists of the estrogen related receptor (ERR) signaling pathway from Tox21 library (AID 1224849; calls by dose curve; further: nearly all actives have a fitted effect of over 15% in size); details: ERR reporter cell line, ONE-Glo luciferase, 18 h; at 92.4 µM (top of the series) unless noted
Outline: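 Luminescent agonist read-out (One-Glo, 30-minute room-temperature incubation) following 18-hour compound treatment at 37 C of the ERR cell line, which had been plated 6 hours before dosing.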

[20] = qHTS assay to identify small molecule antagonists of the estrogen related receptor (ERR) signaling pathway from Tox21 library (AID 1224848); further: nearly all actives have a fitted effect of over 50% in size
Outline: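 ERR cell line, 2,000 cells/well. 6 h settle, then compound (DMSO) added; 18 h at 37 C; ONE-Glo luminescence after 30 min RT.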

Row | Structure (SMILES) | Potency [1] | Potency [2] | Potency [3] | Potency [4] | Potency [5] | Potency [6] | Potency [7] | Potency [8] | outcome [9] | Potency [10] | Potency [11] | Potency [12] | Potency [13] | Potency [14] | Potency [15] | Potency [16] | Potency [17] | outcome [18] | activity change, positive = activation [19] | Potency [20]
1 | CC(C)NCC(O)c1ccc(N)c(C#N)c1 (stereo unspecified) | inactive | inactive | inactive | inactive | inactive | inactive | inactive | inactive | inactive | inactive | inactive | inactive | inactive | inactive |  |  |  |  |  | 
2 | CNC(=O)Oc1c(C(C)(C)C)cc(C)cc1C(C)(C)C | inactive | inactive | inactive | inactive |  | inactive | inactive | inactive | inactive | inactive | inactive | inactive | inactive |  | 10.9 µM (active) |  |  |  |  | 
3 | Oc1c(Cl)cccc1Cl | inactive | inactive | inactive | inactive |  | inactive | inactive | inactive | inactive | inactive | inactive | inactive | inactive | inactive | inactive | inactive |  |  |  | 
4 | CN1C[C@@H](NS(=O)(=O)N(C)C)C[C@@H]2c3cccc4c3c(cn4C)C[C@H]21 | inactive | inactive | inactive | inactive | inactive |  | inactive | inactive | inactive | inactive | inactive | inactive | inactive | inactive |  | inactive |  |  |  | 
5 | C[C@]12CC[C@H]3[C@@H](CCC4=CC(=O)CC[C@@]43C)[C@@H]1CC[C@@H]2C(=O)O | inactive | inactive | inactive | inactive |  | inactive | inactive | inactive | inactive | inactive | inactive | inactive |  | inactive | inactive | inactive | inactive | inactive | -8.07% [at 42.5 µM] | 
6 | CCC(=O)C(CCN(C)C)(c1ccccc1)c1ccccc1 | inactive | inactive | inactive | inactive |  | inactive | inactive | inactive | inactive | inactive | inactive | inactive | inactive | inactive | inactive |  |  |  |  | 
7 | CC(CCc1ccccc1)NC(C)C(O)c1ccc(O)cc1 (stereo unspecified) | inactive | inactive | inactive | inactive |  | inactive | inactive | inactive | inactive | inactive | inactive | inactive | inactive | inactive | inactive | inactive |  |  |  | 
8 | O=C(CCN1CC1)OCC(CO)(COC(=O)CCN1CC1)COC(=O)CCN1CC1 | inactive | inactive | inactive | inactive |  | inactive | inactive | inactive | inactive | inactive | inactive | inactive | inactive | inactive | inactive | inactive |  |  |  | 
9 | O=C1CN2CCOC2(c2ccccc2Cl)c2cc(Cl)ccc2N1 (stereo unspecified) | inactive | inactive | inactive | inactive | inactive |  | inactive | inactive | inactive | inactive | inactive | inactive | inactive |  |  | inactive |  |  |  | 
10 | CN(C)CCc1ccc(O)cc1 | inactive | inactive | inactive | inactive |  | inactive | inactive | inactive | inactive | inactive | inactive |  | inactive |  | inactive | inactive | inactive | inactive | 5.13% [at 42.5 µM] | inactive
11 | CCC(=O)c1ccccc1 | inactive | inactive | inactive | inactive |  | inactive | inactive | inactive | inactive | inactive | inactive | inactive |  | inactive | inactive | inactive |  |  |  | 
12 | CN1C(=S)CN=C(c2ccccc2)c2cc(Cl)ccc21 | inactive | inactive | inactive | inactive | inactive | inactive | inactive |  | inactive | inactive | inactive |  | 5.35 µM (active) |  |  | inactive |  |  |  | 
13 | CCS(=O)(=O)C(C)(C)S(=O)(=O)CC | inactive | inactive | inactive | inactive |  | inactive | inactive | inactive | inactive | inactive | inactive | inactive | inactive |  | inactive | inactive | inactive | inactive | 3.77% [at 42.5 µM] | 
14 | COc1cc(OC)nc(NC(=O)NS(=O)(=O)c2ncccc2OCC(F)(F)F)n1 | inactive | inactive | inactive | inactive |  | inactive | inactive | inactive | inactive | inactive | inactive | inactive | inactive |  | inactive |  | inactive | inactive | 9.4% | 
